# Read-outs that look alike come from different tables or passages of the source.
# Key:
# [1] = tested on: STK4; settings: read-out: apparent Kd, n = 1
# [2] = tested on: SYK; settings: read-out: apparent Kd, n = 1
# [3] = compound concentrations:100 nM and 1000 nM (sheet 'Lestaurtinib' of Supplementary Table 1),run:Lestaurtinib_02482_R1,Plate:MR011
# [4] = compound concentrations:100 nM and 1000 nM (sheet 'Lestaurtinib' of Supplementary Table 1),run:Lestaurtinib_02482_R2,Plate:MR011
# [5] = compound concentrations:100 nM and 1000 nM (sheet 'Lestaurtinib' of Supplementary Table 1),run:Lestaurtinib_02482_R3,Plate:MR011
# [6] = compound concentrations:100 nM and 1000 nM (sheet 'Lestaurtinib' of Supplementary Table 1),run:Lestaurtinib_02487_R1,Plate:MR012
# [7] = compound concentrations:100 nM and 1000 nM (sheet 'Lestaurtinib' of Supplementary Table 1),run:Lestaurtinib_02496_R1,Plate:MR013
# [8] = compound concentrations:100 nM and 1000 nM (sheet 'Lestaurtinib' of Supplementary Table 1),run:Lestaurtinib_02566_R3,Plate:MR014
# [9] = compound concentrations:100 nM and 1000 nM (sheet 'Lestaurtinib' of Supplementary Table 1),run:Lestaurtinib_02577_R3,Plate:MR016
# [10] = compound concentrations:100 nM and 1000 nM (sheet 'Lestaurtinib' of Supplementary Table 1),run:Lestaurtinib_02584_R1,Plate:MR017
# [11] = compound concentrations:100 nM and 1000 nM (sheet 'Lestaurtinib' of Supplementary Table 1),run:Lestaurtinib_02584_R3,Plate:MR017
# [12] = compound concentrations:100 nM and 1000 nM (sheet 'Lestaurtinib' of Supplementary Table 1),run:Lestaurtinib_02601_R1,Plate:MR018
# [13] = compound concentrations:100 nM and 1000 nM (sheet 'Lestaurtinib' of Supplementary Table 1),run:Lestaurtinib_02601_R2,Plate:MR018
# [14] = compound concentrations:100 nM and 1000 nM (sheet 'Lestaurtinib' of Supplementary Table 1),run:Lestaurtinib_02601_R3,Plate:MR018
# [15] = compound concentrations:100 nM and 1000 nM (sheet 'Lestaurtinib' of Supplementary Table 1),run:Lestaurtinib_02606_R1,Plate:MR019
# [16] = compound concentrations:100 nM and 1000 nM (sheet 'Lestaurtinib' of Supplementary Table 1),run:Lestaurtinib_02606_R2,Plate:MR019
# [17] = compound concentrations:100 nM and 1000 nM (sheet 'Lestaurtinib' of Supplementary Table 1),run:Lestaurtinib_02624_R1,Plate:MR020
# [18] = compound concentrations:100 nM and 1000 nM (sheet 'Lestaurtinib' of Supplementary Table 1),run:Lestaurtinib_02741_R2,Plate:MR023
substance,measurement,setting,value
Lestaurtinib,potency estimated from few doses,[1]; [3],0.0345 µM
same,potency estimated from few doses,[1]; [4],0.0425 µM
same,potency estimated from few doses,[1]; [5],0.0381 µM
same,potency estimated from few doses,[1]; [6],0.033 µM
same,potency estimated from few doses,"[1]; compound concentrations:100 nM and 1000 nM (sheet 'Lestaurtinib' of Supplementary Table 1),run:Lestaurtinib_02487_R3,Plate:MR012",0.048 µM
same,potency estimated from few doses,[1]; [7],0.0394 µM
same,potency estimated from few doses,"[1]; compound concentrations:100 nM and 1000 nM (sheet 'Lestaurtinib' of Supplementary Table 1),run:Lestaurtinib_02496_R3,Plate:MR013",0.0366 µM
same,potency estimated from few doses,"[1]; compound concentrations:100 nM and 1000 nM (sheet 'Lestaurtinib' of Supplementary Table 1),run:Lestaurtinib_02566_R2,Plate:MR014",0.0536 µM
same,potency estimated from few doses,[1]; [8],0.0368 µM
same,potency estimated from few doses,"[1]; compound concentrations:100 nM and 1000 nM (sheet 'Lestaurtinib' of Supplementary Table 1),run:Lestaurtinib_02572_R2,Plate:MR015",0.0384 µM
same,potency estimated from few doses,"[1]; compound concentrations:100 nM and 1000 nM (sheet 'Lestaurtinib' of Supplementary Table 1),run:Lestaurtinib_02572_R3,Plate:MR015",0.0515 µM
same,potency estimated from few doses,[1]; [9],0.0261 µM
same,potency estimated from few doses,[1]; [10],0.0323 µM
same,potency estimated from few doses,"[1]; compound concentrations:100 nM and 1000 nM (sheet 'Lestaurtinib' of Supplementary Table 1),run:Lestaurtinib_02584_R2,Plate:MR017",0.0377 µM
same,potency estimated from few doses,[1]; [11],0.0397 µM
same,potency estimated from few doses,[1]; [12],0.0473 µM
same,potency estimated from few doses,[1]; [13],0.0411 µM
same,potency estimated from few doses,[1]; [14],0.0512 µM
same,potency estimated from few doses,[1]; [15],0.0386 µM
same,potency estimated from few doses,[1]; [16],0.0556 µM
same,potency estimated from few doses,[1]; [17],0.0483 µM
same,potency estimated from few doses,"[1]; compound concentrations:100 nM and 1000 nM (sheet 'Lestaurtinib' of Supplementary Table 1),run:Lestaurtinib_02724_R1,Plate:MR021",0.0524 µM
same,potency estimated from few doses,"[1]; compound concentrations:100 nM and 1000 nM (sheet 'Lestaurtinib' of Supplementary Table 1),run:Lestaurtinib_02724_R2,Plate:MR021",0.0414 µM
same,potency estimated from few doses,"[1]; compound concentrations:100 nM and 1000 nM (sheet 'Lestaurtinib' of Supplementary Table 1),run:Lestaurtinib_02724_R3,Plate:MR021",0.0398 µM
same,potency estimated from few doses,[1]; [18],0.0362 µM
same,potency estimated from few doses,"[1]; compound concentrations:100 nM and 1000 nM (sheet 'Lestaurtinib' of Supplementary Table 1),run:Lestaurtinib_02748_R2,Plate:MR024",0.0317 µM
same,potency estimated from few doses,"[1]; compound concentrations:100 nM and 1000 nM (sheet 'Lestaurtinib' of Supplementary Table 1),run:Lestaurtinib_02748_R3,Plate:MR024",0.0409 µM
same,potency estimated from few doses,"[1]; compound concentrations:100 nM and 1000 nM (sheet 'Lestaurtinib' of Supplementary Table 1),run:Lestaurtinib_02752_R1,Plate:MR025",0.0515 µM
same,potency estimated from few doses,"[1]; compound concentrations:100 nM and 1000 nM (sheet 'Lestaurtinib' of Supplementary Table 1),run:Lestaurtinib_02752_R2,Plate:MR025",0.0362 µM
same,potency estimated from few doses,"[1]; compound concentrations:100 nM and 1000 nM (sheet 'Lestaurtinib' of Supplementary Table 1),run:Lestaurtinib_02752_R3,Plate:MR025",0.0359 µM
same,potency estimated from few doses,"[1]; compound concentrations:100 nM and 1000 nM (sheet 'Lestaurtinib' of Supplementary Table 1),run:Lestaurtinib_02766_R2,Plate:MR027",0.0454 µM
same,potency estimated from few doses,"[1]; compound concentrations:100 nM and 1000 nM (sheet 'Lestaurtinib' of Supplementary Table 1),run:Lestaurtinib_02768_R1,Plate:MR028",0.0432 µM
same,potency estimated from few doses,"[1]; compound concentrations:100 nM and 1000 nM (sheet 'Lestaurtinib' of Supplementary Table 1),run:Lestaurtinib_02795_R2,Plate:MR022",0.0297 µM
same,potency estimated from few doses,"[1]; compound concentrations:100 nM and 1000 nM (sheet 'Lestaurtinib' of Supplementary Table 1),run:Lestaurtinib_02802_R1,Plate:MR029",0.0347 µM
same,potency estimated from few doses,"[1]; compound concentrations:100 nM and 1000 nM (sheet 'Lestaurtinib' of Supplementary Table 1),run:Lestaurtinib_02896_R1,Plate:MR030",0.0358 µM
same,potency estimated from few doses,"[1]; compound concentrations:100 nM and 1000 nM (sheet 'Lestaurtinib' of Supplementary Table 1),run:Lestaurtinib_03172_R1,Plate:MR031",0.0306 µM
same,potency estimated from few doses,"[1]; compound concentrations:100 nM and 1000 nM (sheet 'Lestaurtinib' of Supplementary Table 1),run:Lestaurtinib_03172_R2,Plate:MR031",0.0388 µM
same,potency estimated from few doses,"[1]; compound concentrations:100 nM and 1000 nM (sheet 'Lestaurtinib' of Supplementary Table 1),run:Lestaurtinib_03172_R3,Plate:MR031",0.0352 µM
same,potency estimated from few doses,"[1]; compound concentrations:100 nM and 1000 nM (sheet 'Lestaurtinib' of Supplementary Table 1),run:Lestaurtinib_03252_R2,Plate:MR032",0.0456 µM
same,potency estimated from few doses,"[1]; compound concentrations:100 nM and 1000 nM (sheet 'Lestaurtinib' of Supplementary Table 1),run:Lestaurtinib_03260_R1,Plate:MR033",0.0382 µM
same,potency estimated from few doses,"[1]; compound concentrations:100 nM and 1000 nM (sheet 'Lestaurtinib' of Supplementary Table 1),run:Lestaurtinib_03260_R2,Plate:MR033",0.0475 µM
same,potency estimated from few doses,"[2]; compound concentrations:100 nM and 1000 nM (sheet 'Lestaurtinib' of Supplementary Table 1),run:Lestaurtinib_02339_R1,Plate:MR001",0.511 µM
same,potency estimated from few doses,"[2]; compound concentrations:100 nM and 1000 nM (sheet 'Lestaurtinib' of Supplementary Table 1),run:Lestaurtinib_02364_R1,Plate:MR002",0.481 µM
same,potency estimated from few doses,"[2]; compound concentrations:100 nM and 1000 nM (sheet 'Lestaurtinib' of Supplementary Table 1),run:Lestaurtinib_02364_R3,Plate:MR002",0.486 µM
same,potency estimated from few doses,"[2]; compound concentrations:100 nM and 1000 nM (sheet 'Lestaurtinib' of Supplementary Table 1),run:Lestaurtinib_02367_R1,Plate:MR003",0.14 µM
same,potency estimated from few doses,"[2]; compound concentrations:100 nM and 1000 nM (sheet 'Lestaurtinib' of Supplementary Table 1),run:Lestaurtinib_02381_R1,Plate:MR004",0.206 µM
same,potency estimated from few doses,"[2]; compound concentrations:100 nM and 1000 nM (sheet 'Lestaurtinib' of Supplementary Table 1),run:Lestaurtinib_02381_R2,Plate:MR004",0.17 µM
same,potency estimated from few doses,"[2]; compound concentrations:100 nM and 1000 nM (sheet 'Lestaurtinib' of Supplementary Table 1),run:Lestaurtinib_02381_R3,Plate:MR004",0.44 µM
same,potency estimated from few doses,"[2]; compound concentrations:100 nM and 1000 nM (sheet 'Lestaurtinib' of Supplementary Table 1),run:Lestaurtinib_02407_R1,Plate:MR005",0.189 µM
same,potency estimated from few doses,"[2]; compound concentrations:100 nM and 1000 nM (sheet 'Lestaurtinib' of Supplementary Table 1),run:Lestaurtinib_02407_R2,Plate:MR005",0.134 µM
same,potency estimated from few doses,"[2]; compound concentrations:100 nM and 1000 nM (sheet 'Lestaurtinib' of Supplementary Table 1),run:Lestaurtinib_02407_R3,Plate:MR005",0.157 µM
same,potency estimated from few doses,"[2]; compound concentrations:100 nM and 1000 nM (sheet 'Lestaurtinib' of Supplementary Table 1),run:Lestaurtinib_02422_R2,Plate:MR006",0.507 µM
same,potency estimated from few doses,"[2]; compound concentrations:100 nM and 1000 nM (sheet 'Lestaurtinib' of Supplementary Table 1),run:Lestaurtinib_02422_R3,Plate:MR006",0.218 µM
same,potency estimated from few doses,"[2]; compound concentrations:100 nM and 1000 nM (sheet 'Lestaurtinib' of Supplementary Table 1),run:Lestaurtinib_02437_R2,Plate:MR007",0.5 µM
same,potency estimated from few doses,"[2]; compound concentrations:100 nM and 1000 nM (sheet 'Lestaurtinib' of Supplementary Table 1),run:Lestaurtinib_02438_R2,Plate:MR008",0.161 µM
same,potency estimated from few doses,"[2]; compound concentrations:100 nM and 1000 nM (sheet 'Lestaurtinib' of Supplementary Table 1),run:Lestaurtinib_02443_R1,Plate:MR009",0.437 µM
same,potency estimated from few doses,"[2]; compound concentrations:100 nM and 1000 nM (sheet 'Lestaurtinib' of Supplementary Table 1),run:Lestaurtinib_02473_R1,Plate:MR010",0.478 µM
same,potency estimated from few doses,"[2]; compound concentrations:100 nM and 1000 nM (sheet 'Lestaurtinib' of Supplementary Table 1),run:Lestaurtinib_02473_R2,Plate:MR010",0.446 µM
same,potency estimated from few doses,"[2]; compound concentrations:100 nM and 1000 nM (sheet 'Lestaurtinib' of Supplementary Table 1),run:Lestaurtinib_02473_R3,Plate:MR010",0.416 µM
same,potency estimated from few doses,[2]; [3],0.523 µM
same,potency estimated from few doses,[2]; [4],0.462 µM
same,potency estimated from few doses,[2]; [5],0.432 µM
same,potency estimated from few doses,[2]; [6],0.598 µM
same,potency estimated from few doses,"[2]; compound concentrations:100 nM and 1000 nM (sheet 'Lestaurtinib' of Supplementary Table 1),run:Lestaurtinib_02487_R2,Plate:MR012",0.495 µM
same,potency estimated from few doses,[2]; [7],0.515 µM
same,potency estimated from few doses,"[2]; compound concentrations:100 nM and 1000 nM (sheet 'Lestaurtinib' of Supplementary Table 1),run:Lestaurtinib_02496_R2,Plate:MR013",0.579 µM
same,potency estimated from few doses,"[2]; compound concentrations:100 nM and 1000 nM (sheet 'Lestaurtinib' of Supplementary Table 1),run:Lestaurtinib_02566_R1,Plate:MR014",0.297 µM
same,potency estimated from few doses,[2]; [8],0.134 µM
same,potency estimated from few doses,"[2]; compound concentrations:100 nM and 1000 nM (sheet 'Lestaurtinib' of Supplementary Table 1),run:Lestaurtinib_02577_R1,Plate:MR016",0.26 µM
same,potency estimated from few doses,[2]; [9],0.149 µM
same,potency estimated from few doses,[2]; [10],0.473 µM
same,potency estimated from few doses,[2]; [11],0.401 µM
same,potency estimated from few doses,[2]; [12],0.42 µM
same,potency estimated from few doses,[2]; [13],0.553 µM
same,potency estimated from few doses,[2]; [14],0.462 µM
same,potency estimated from few doses,[2]; [15],0.388 µM
same,potency estimated from few doses,[2]; [16],0.511 µM
same,potency estimated from few doses,"[2]; compound concentrations:100 nM and 1000 nM (sheet 'Lestaurtinib' of Supplementary Table 1),run:Lestaurtinib_02606_R3,Plate:MR019",0.488 µM
same,potency estimated from few doses,[2]; [17],0.402 µM
same,potency estimated from few doses,"[2]; compound concentrations:100 nM and 1000 nM (sheet 'Lestaurtinib' of Supplementary Table 1),run:Lestaurtinib_02624_R2,Plate:MR020",0.44 µM
same,potency estimated from few doses,"[2]; compound concentrations:100 nM and 1000 nM (sheet 'Lestaurtinib' of Supplementary Table 1),run:Lestaurtinib_02624_R3,Plate:MR020",0.215 µM
same,potency estimated from few doses,"[2]; compound concentrations:100 nM and 1000 nM (sheet 'Lestaurtinib' of Supplementary Table 1),run:Lestaurtinib_02741_R1,Plate:MR023",0.395 µM
same,potency estimated from few doses,[2]; [18],0.396 µM
same,potency estimated from few doses,"[2]; compound concentrations:100 nM and 1000 nM (sheet 'Lestaurtinib' of Supplementary Table 1),run:Lestaurtinib_02741_R3,Plate:MR023",0.236 µM
